PubChem BioAssay (NCATS)
Inconclusive results are not listed. Activity calls are given as the source filed them. Calls come from the whole dose curve; as a rule, active = well fitted curve in the direction sought with a large enough effect; inconclusive = small, poorly fitted or top-dose-only effect, or another doubt; inactive = no such curve, though single readings can be large or run the other way.

The compounds below were run against Metallo-beta-lactamase type 2 (Klebsiella pneumoniae) (UniProt C7C422) (assay: qHTS to identify inhibitors of the New Delhi Metallo-beta-lactamase (NDM): assay validation screen against the NCATS LOPAC Collection (AID 1794843;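 note: nitrocefin turnover by NDM-1 measured as 485 nm absorbance at plateau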)). Conditions: NDM-1 enzyme, nitrocefin hydrolysis, absorbance 485 nm; series mostly up to 38.4 µM; activity change, negative = inhibition: at the top concentration.
Metallo-beta-lactamase type 2 (Klebsiella pneumoniae), sequence (C7C422 whole entry, looked up): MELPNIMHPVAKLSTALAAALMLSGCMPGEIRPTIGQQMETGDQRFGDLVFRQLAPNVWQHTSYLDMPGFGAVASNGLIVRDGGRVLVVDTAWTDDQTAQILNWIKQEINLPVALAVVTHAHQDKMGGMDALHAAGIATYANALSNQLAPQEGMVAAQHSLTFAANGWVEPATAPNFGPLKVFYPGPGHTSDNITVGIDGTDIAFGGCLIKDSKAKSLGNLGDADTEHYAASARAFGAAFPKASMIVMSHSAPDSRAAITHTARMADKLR
Excerpt: Assay Submitter (PI): James Inglese Ph.D., Patricia Dranchak Ph.D., Mahesh Aitha Ph.D.
Assay Development and Screening Technology Laboratory (ADST)
National Center for Advancing Translational Sciences (NCATS), Rockville, MD
National Institute of Health (NIH), Bethesda, Maryland
The metallo-beta-lactamases (MBL) are a main antibiotic resistance mechanism evolved by bacteria. There is an urgent clinical need for MBL inhibitors to mitigate this growing threat. To support a machine-based learning study, qHTS has been used to experimentally test inhibitors identified by prediction tools.
PROTOCOL TABLE (as described by Inglese et al., 2007)
SEQUENCE No. (e.g., 1, 2, 3, etc.); […] (e.g., enzyme, Incubation, Reagent, etc.); VALUE; DESCRIPTION
1; NDM-1; 4 uL of 3 nM enzyme in 50 mM HEPES (pH 7.0), 1 uM Zn2SO4, 0.01% Tween20; Use BioRaptr to dispense into Aurora black, clear bottom low base 1536-well plates
2; Compounds; 23 nL; Use Pin Tool (Wako) to transfer DMSO control and library compounds in DMSO
4; Reagent; 2 uL of 50 uM nitrocefin
6; Detector; Absorbance at 485 nm (bandwidth = 5 nm, 25 flashes/well) on Tecan Infinity
NOTES (numbers refer to sequence above)
1; Column 1 of each plate received assay buffer without enzyme and columns 2-48 received enzyme for a final assay concentration of 2 nM.
2; Control plate contained DMSO in columns 1, 2, 3, and 4.
3; Compound interaction with enzyme.
5; Substrate interaction with enzyme, plateau phase of kinetics.
6; Default reader settings were applied for absorbance read at 485 nm, bandwidth = 5 nm, 25 flashes/well.
Inglese J, Shamu CE, Guy RK. 2007. Reporting data from high-throughput screening of small-molecule libraries. Nat Chem Biol. doi:10.1038/nchembio0807-438
Yasgar A, Shinn P, Jadhav A, Auld D, Michael S, Zheng W, Austin CP, Inglese J, Simeonov A. 2008. Compound Management for Quantitative High-Throughput Screening. J Lab Autom 13:79 - 89. doi:10.1016/j.jala.2007.12.004
% is set by controls: 0 for no effect and ±100 for the full control effect.

Compound	activity change, negative = inhibition
O=[N+]([O-])c1ccc(-c2nc(-c3ccc(F)cc3)c(-c3ccncc3)[nH]2)cc1	2.76% (inactive)
CN(C)c1cc2c(Nc3ccc4c(cnn4Cc4ccccc4)c3)ncnc2cn1	72.1% (inactive)
COc1ccccc1N1CCN(CCN2C(=O)CC3(CCCC3)CC2=O)CC1	-26.8% (inactive)
Cn1cnc2c(NCc3ccccc3)nc(NCCO)nc21	-4.7% (inactive)
O=C1NC(c2cccc([N+](=O)[O-])c2)=CCN1c1ccccc1O	9.66% (inactive)
N[C@@H](Cn1ccc(=O)c(O)c1)C(=O)O	2.18% (inactive)
Clc1ccc2c(c1)N=C(N1CCNCC1)c1ccccc1N2	1.28% (inactive)
COC(=O)C1=CO[C@@H](O)[C@@H]2C(CO)=CC[C@H]12	9.23% (inactive)
Nc1ncnc2n[nH]c(Nc3ccc(F)cc3)c12	0.8% (inactive)
CC(C)N(CCC(=O)c1ccc2ccccc2c1)Cc1ccccc1	3.07% (inactive)
O=C1NC(=O)/C(=C/c2ccc3c(c2)OC(F)(F)O3)S1	12.9% (inactive)
NC(N)=NCCCCN=C(N)N	-3.91% (inactive)
Cc1nn(-c2ccccc2)c(C)c1/C=N/N1CCN(Cc2ccccc2)CC1	2.9% (inactive)
CCN(CC)CCNC(=O)c1ccc(NS(C)(=O)=O)cc1	6.01% (inactive)
COc1cccc2c1[C@@H]1CN(CCCCn3c(=O)[nH]c4c(sc5ncc(-c6ccccc6)nc54)c3=O)C[C@@H]1CO2	-9.93% (inactive)
C[N+](C)(C)CCO	4.12% (inactive)
